Test results: ChEMBL document CHEMBL2218924, “A broad activity screen in support of a chemogenomic map for kinase signalling research and drug discovery” (Biochem J, 2013)

What was measured:
[1] = target: Ribosomal protein S6 kinase beta-1 (Homo sapiens) (UniProt P23443); settings: at 1 µM
[2] = target: Ribosomal protein S6 kinase beta-1 (Homo sapiens) (UniProt P23443); settings: at 10 µM
[3] = target: Serine/threonine-protein kinase Nek6 (Homo sapiens) (UniProt Q9HC98); settings: at 1 µM
[4] = target: Serine/threonine-protein kinase Nek6 (Homo sapiens) (UniProt Q9HC98); settings: at 10 µM
[5] = target: T1, Serine/threonine-protein kinase NLK (Homo sapiens) (UniProt Q9UBE8); settings: at 1 µM
T1 sequence (whole entry): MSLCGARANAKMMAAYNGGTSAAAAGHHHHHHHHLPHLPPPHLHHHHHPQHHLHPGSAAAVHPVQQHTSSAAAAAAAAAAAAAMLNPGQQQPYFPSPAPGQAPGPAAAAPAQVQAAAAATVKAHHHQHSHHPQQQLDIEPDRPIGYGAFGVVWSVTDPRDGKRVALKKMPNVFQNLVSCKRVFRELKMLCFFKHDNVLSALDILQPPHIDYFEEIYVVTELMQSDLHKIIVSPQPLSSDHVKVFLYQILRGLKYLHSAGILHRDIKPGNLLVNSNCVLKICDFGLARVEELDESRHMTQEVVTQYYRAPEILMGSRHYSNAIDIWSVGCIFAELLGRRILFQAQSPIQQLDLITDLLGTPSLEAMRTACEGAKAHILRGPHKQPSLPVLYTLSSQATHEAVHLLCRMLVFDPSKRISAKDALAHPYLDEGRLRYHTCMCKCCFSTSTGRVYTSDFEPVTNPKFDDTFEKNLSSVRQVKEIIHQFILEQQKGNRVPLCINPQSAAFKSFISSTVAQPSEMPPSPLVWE

[6] = target: T1, Serine/threonine-protein kinase NLK (Homo sapiens); settings: at 10 µM
[7] = target: Serine/threonine-protein kinase PAK 4 (Homo sapiens) (UniProt O96013); settings: at 10 µM
Chain of Serine/threonine-protein kinase PAK 4 (Homo sapiens) (O96013 whole entry, looked up): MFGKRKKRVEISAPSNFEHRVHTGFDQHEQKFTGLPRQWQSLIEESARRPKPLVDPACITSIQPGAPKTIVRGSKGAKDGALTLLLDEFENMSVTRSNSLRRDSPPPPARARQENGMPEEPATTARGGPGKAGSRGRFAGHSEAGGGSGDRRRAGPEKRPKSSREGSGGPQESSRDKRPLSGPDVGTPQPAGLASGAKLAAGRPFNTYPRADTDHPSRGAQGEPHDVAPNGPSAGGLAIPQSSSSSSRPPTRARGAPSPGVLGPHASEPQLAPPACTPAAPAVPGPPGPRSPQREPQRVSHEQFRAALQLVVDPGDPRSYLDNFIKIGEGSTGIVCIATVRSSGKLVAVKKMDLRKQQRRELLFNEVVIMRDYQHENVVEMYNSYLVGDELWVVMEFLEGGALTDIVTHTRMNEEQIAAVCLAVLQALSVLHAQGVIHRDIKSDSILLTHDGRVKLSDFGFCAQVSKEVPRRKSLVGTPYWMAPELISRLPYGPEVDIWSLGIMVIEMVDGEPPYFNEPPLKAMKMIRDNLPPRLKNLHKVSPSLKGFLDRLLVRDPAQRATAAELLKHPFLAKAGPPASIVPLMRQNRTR

[8] = target: Serine/threonine-protein kinase PAK 6 (Homo sapiens) (UniProt Q9NQU5); settings: at 1 µM
Chain of Serine/threonine-protein kinase PAK 6 (Homo sapiens) (Q9NQU5 whole entry, looked up, the tested form may be a part): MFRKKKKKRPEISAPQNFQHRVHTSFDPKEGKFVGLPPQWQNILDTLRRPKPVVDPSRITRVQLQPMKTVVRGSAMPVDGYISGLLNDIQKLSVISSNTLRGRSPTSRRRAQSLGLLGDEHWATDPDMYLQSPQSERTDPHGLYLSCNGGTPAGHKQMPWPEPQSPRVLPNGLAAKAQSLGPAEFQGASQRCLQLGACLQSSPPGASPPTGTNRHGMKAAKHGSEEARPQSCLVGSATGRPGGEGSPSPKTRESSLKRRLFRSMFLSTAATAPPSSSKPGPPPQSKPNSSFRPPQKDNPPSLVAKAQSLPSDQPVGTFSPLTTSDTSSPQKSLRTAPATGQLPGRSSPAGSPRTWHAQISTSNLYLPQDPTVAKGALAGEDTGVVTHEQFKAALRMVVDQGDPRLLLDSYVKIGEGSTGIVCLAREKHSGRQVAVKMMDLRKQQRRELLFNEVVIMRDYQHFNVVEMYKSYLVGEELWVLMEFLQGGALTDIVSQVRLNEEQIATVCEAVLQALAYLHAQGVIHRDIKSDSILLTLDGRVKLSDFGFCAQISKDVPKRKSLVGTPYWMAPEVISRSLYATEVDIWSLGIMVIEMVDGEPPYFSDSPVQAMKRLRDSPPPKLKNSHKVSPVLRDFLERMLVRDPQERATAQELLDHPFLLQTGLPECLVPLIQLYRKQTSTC

[9] = target: Serine/threonine-protein kinase PAK 6 (Homo sapiens) (UniProt Q9NQU5); settings: at 10 µM
[10] = target: PAS domain-containing serine/threonine-protein kinase (Homo sapiens) (UniProt Q96RG2); settings: at 10 µM
[11] = target: Activated CDC42 kinase 1 (Homo sapiens) (UniProt Q07912); settings: at 1 µM
Chain of Activated CDC42 kinase 1 (Homo sapiens) (Q07912 whole entry, looked up): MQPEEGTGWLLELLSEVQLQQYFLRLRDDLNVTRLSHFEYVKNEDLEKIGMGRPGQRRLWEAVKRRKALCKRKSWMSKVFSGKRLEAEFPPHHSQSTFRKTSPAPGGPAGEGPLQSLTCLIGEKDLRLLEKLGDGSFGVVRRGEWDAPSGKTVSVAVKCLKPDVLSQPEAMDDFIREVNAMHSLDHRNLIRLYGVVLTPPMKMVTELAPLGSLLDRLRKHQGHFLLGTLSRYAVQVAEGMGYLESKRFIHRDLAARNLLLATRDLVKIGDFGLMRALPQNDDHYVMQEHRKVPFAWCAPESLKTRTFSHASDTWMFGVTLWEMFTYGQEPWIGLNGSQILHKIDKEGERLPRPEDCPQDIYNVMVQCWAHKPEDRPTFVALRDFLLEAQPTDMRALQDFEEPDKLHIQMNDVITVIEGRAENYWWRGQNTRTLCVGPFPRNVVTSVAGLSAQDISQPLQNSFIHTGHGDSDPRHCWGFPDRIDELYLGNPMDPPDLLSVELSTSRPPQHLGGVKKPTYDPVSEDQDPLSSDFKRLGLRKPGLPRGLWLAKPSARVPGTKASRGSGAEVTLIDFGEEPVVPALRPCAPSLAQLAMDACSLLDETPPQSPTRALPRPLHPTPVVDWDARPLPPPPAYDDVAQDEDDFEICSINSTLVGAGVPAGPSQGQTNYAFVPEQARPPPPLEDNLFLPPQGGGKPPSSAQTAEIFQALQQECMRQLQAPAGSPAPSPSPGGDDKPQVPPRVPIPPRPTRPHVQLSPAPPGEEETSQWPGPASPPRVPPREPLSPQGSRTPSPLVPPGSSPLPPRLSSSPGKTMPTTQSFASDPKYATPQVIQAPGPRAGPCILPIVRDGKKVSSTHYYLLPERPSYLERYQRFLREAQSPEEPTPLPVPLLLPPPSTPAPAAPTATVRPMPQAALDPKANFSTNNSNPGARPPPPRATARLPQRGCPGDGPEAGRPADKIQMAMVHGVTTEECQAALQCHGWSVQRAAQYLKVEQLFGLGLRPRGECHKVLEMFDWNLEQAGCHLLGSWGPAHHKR

[12] = target: Activated CDC42 kinase 1 (Homo sapiens) (UniProt Q07912); settings: at 10 µM
[13] = target: Serine/threonine-protein kinase Nek7 (Homo sapiens) (UniProt Q8TDX7); settings: at 1 µM
Chain of Serine/threonine-protein kinase Nek7 (Homo sapiens) (Q8TDX7 whole entry, looked up): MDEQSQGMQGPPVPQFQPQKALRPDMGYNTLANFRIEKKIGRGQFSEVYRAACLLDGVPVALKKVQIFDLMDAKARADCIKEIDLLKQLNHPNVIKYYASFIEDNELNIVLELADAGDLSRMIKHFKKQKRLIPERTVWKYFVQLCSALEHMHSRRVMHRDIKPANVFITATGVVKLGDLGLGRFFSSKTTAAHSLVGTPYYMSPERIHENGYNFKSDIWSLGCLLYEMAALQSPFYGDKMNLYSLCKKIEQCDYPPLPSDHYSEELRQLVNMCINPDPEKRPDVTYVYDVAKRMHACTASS

[14] = target: Serine/threonine-protein kinase Nek7 (Homo sapiens) (UniProt Q8TDX7); settings: at 10 µM
[15] = target: Serine/threonine-protein kinase PAK 2 (Homo sapiens) (UniProt Q13177); settings: at 1 µM
[16] = target: Serine/threonine-protein kinase PAK 2 (Homo sapiens) (UniProt Q13177); settings: at 10 µM
[17] = target: Serine/threonine-protein kinase PAK 4 (Homo sapiens) (UniProt O96013); settings: at 1 µM
[18] = target: Serine/threonine-protein kinase PAK 5 (Homo sapiens) (UniProt Q9P286); settings: at 1 µM
[19] = target: Serine/threonine-protein kinase PAK 5 (Homo sapiens) (UniProt Q9P286); settings: at 10 µM
[20] = target: ALK tyrosine kinase receptor (Homo sapiens) (UniProt Q9UM73); settings: at 1 µM
Chain of ALK tyrosine kinase receptor (Homo sapiens) (Q9UM73 19-1620 limits assumed): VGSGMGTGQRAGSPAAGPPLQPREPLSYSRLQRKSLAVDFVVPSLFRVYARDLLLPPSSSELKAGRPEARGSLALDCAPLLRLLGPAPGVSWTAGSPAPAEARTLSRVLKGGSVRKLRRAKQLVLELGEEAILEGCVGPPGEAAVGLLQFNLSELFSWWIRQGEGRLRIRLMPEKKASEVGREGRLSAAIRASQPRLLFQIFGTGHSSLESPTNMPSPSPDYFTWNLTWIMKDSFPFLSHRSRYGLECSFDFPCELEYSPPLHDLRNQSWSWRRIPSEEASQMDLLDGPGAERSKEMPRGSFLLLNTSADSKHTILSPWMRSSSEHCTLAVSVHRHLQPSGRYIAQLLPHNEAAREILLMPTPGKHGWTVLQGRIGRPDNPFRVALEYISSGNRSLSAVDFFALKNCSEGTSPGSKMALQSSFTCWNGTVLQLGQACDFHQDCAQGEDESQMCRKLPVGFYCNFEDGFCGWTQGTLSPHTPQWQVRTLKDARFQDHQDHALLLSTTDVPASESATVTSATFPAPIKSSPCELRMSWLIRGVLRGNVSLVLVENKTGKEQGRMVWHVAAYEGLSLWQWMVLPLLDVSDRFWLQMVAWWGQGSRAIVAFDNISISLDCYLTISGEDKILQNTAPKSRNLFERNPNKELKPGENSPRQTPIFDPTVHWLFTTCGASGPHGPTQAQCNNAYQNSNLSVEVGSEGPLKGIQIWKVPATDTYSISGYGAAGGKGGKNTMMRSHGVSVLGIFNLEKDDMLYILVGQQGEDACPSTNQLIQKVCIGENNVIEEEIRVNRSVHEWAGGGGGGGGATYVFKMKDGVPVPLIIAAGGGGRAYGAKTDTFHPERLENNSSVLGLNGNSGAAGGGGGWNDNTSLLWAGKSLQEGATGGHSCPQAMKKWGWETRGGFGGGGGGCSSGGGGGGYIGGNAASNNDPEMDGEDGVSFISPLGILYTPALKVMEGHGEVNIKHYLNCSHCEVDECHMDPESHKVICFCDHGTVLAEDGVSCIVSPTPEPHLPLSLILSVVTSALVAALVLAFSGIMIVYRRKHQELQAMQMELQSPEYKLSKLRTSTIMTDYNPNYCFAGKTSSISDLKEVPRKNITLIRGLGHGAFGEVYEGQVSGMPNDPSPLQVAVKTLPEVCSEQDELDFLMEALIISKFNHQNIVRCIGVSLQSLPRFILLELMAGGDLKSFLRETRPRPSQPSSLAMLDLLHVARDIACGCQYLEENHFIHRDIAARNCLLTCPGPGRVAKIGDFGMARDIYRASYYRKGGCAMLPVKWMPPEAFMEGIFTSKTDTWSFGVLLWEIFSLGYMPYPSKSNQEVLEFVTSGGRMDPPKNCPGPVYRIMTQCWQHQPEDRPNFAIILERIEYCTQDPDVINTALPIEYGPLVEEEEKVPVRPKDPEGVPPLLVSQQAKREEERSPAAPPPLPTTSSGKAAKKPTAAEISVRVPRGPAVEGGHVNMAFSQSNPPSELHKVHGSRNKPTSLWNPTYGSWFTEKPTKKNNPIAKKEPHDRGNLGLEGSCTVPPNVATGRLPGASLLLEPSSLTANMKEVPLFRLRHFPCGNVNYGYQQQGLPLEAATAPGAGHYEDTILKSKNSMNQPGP

Chain of Serine/threonine-protein kinase Nek6 (Homo sapiens) (Q9HC98 whole entry): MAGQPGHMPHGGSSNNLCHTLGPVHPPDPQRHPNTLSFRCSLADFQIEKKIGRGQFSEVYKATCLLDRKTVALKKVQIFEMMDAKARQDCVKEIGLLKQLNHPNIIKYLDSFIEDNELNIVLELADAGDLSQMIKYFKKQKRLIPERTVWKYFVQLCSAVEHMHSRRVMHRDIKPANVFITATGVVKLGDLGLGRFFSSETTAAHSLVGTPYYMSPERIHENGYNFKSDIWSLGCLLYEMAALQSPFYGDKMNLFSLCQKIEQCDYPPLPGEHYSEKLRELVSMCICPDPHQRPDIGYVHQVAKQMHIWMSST
Chain of Ribosomal protein S6 kinase beta-1 (Homo sapiens) (P23443 whole entry, looked up): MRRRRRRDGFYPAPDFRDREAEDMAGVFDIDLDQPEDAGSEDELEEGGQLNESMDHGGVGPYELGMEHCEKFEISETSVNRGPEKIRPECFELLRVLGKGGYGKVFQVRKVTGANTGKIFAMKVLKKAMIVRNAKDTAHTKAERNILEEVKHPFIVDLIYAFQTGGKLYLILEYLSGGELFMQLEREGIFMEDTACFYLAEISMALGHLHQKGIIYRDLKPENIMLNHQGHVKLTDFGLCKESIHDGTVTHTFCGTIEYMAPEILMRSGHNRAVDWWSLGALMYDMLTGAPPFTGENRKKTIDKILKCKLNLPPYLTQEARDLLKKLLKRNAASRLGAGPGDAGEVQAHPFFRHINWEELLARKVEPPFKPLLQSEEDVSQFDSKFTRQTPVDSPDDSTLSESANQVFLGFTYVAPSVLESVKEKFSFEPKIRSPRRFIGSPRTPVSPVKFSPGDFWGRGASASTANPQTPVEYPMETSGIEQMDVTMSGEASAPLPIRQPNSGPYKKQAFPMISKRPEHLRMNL

Structure (SMILES)	residual activity [1]	residual activity [2]	residual activity [3]	residual activity [4]	residual activity [5]	residual activity [6]	residual activity [7]	residual activity [8]	residual activity [9]	residual activity [10]	residual activity [11]	residual activity [12]	residual activity [13]	residual activity [14]	residual activity [15]	residual activity [16]	residual activity [17]	residual activity [18]	residual activity [19]	residual activity [20]
COc1cc2ncc(-c3ccccc3)nc2cc1OC	63%	47%	80% (inactive)	89%	100%	93%	93%	92%	74%	93%	96%	56%	–	–	–	–	–	–	–	–
NC(=O)c1ccc2[nH]c(-c3ccc(Oc4ccc(Cl)cc4)cc3)nc2c1	92%	90%	117% (inactive)	113%	88%	59%	92%	110%	103%	123%	77%	61%	102% (inactive)	104% (inactive)	111%	82%	97%	99%	113%	75%
O=C(O)c1ccc2c3c1cccc3c(=O)n1c3ccccc3nc21	89%	46%	109% (inactive)	101%	107%	72%	98%	91%	85%	98%	94%	75%	114% (inactive)	108% (inactive)	101%	95%	100%	100%	96%	70%
Ic1cccc(CSc2nnc(-c3ccncc3)o2)c1	55%	32%	113% (inactive)	115%	89%	89%	84%	89%	73%	106%	75%	60%	101% (inactive)	81% (inactive)	104%	92%	91%	91%	72%	73%
c1ccc(-c2n[nH]cc2-c2ccnc3ccccc23)nc1	72%	58%	–	–	72%	27%	90%	–	–	82%	77%	50%	–	–	107%	88%	98%	92%	104%	85%
c1ccc2c(-c3ccncc3)c[nH]c2c1	53%	31%	95% (inactive)	110%	96%	73%	80%	106%	103%	20%	80%	49%	95% (inactive)	95% (inactive)	98%	82%	93%	97%	103%	76%
O=C1c2ccccc2-[n+]2ccc3c([nH]c4ccccc43)c21	86%	54%	109% (inactive)	104%	86%	70%	92%	102%	84%	119%	77%	55%	–	101% (inactive)	107%	94%	90%	82%	90%	85%
COc1cc2ncnc(N3CCN(C(=O)Nc4ccc(Oc5ccccc5)cc4)CC3)c2cc1OC	–	–	91% (inactive)	126%	88%	89%	84%	112%	–	–	68%	54%	97% (inactive)	113% (inactive)	110%	86%	94%	91%	122%	73%
CN(C)CCCn1cc(C2=C(c3c[nH]c4ccccc34)C(=O)NC2=O)c2ccccc21	11%	2%	–	113%	127%	88%	75%	–	78%	18%	112%	45%	117% (inactive)	121% (inactive)	115%	–	102%	88%	77%	–
N#CC(C#N)=C(N)/C(C#N)=C/c1ccc(O)cc1	66%	77%	–	–	–	–	91%	100%	87%	65%	84%	70%	–	–	88%	97%	98%	–	–	88%
O=C1NC(=O)c2c1c1c3ccccc3[nH]c1c1[nH]c3cc(Br)ccc3c21	92%	52%	121% (inactive)	117%	82%	93%	92%	77%	58%	96%	64%	61%	103% (inactive)	89% (inactive)	122%	106%	94%	101%	85%	91%
CCC(=O)Nc1ccc2ncnc(Nc3cccc(Br)c3)c2c1	111%	127%	79% (inactive)	110%	91%	64%	86%	107%	93%	36%	70%	36%	89% (inactive)	114% (inactive)	110%	84%	99%	97%	98%	81%
Cn1cc(/C=C2\C(=O)Nc3ccc(S(N)(=O)=O)cc32)c2ccccc21	29%	11%	100% (inactive)	112%	104%	84%	7%	46%	22%	71%	60%	36%	103% (inactive)	89% (inactive)	124%	91%	28%	41%	26%	56%
Oc1ccc(-c2nc(-c3ccc(F)cc3)c(-c3ccncc3)[nH]2)cc1	72%	25%	105% (inactive)	110%	49%	13%	96%	88%	84%	34%	81%	27%	114% (inactive)	103% (inactive)	95%	85%	107%	99%	85%	83%
Nc1nc(Nc2ccc(S(N)(=O)=O)cc2)nn1C(=S)Nc1c(F)cccc1F	14%	11%	89% (inactive)	44%	17%	3%	0%	14%	4%	89%	9%	0%	–	–	47%	7%	6%	9%	1%	16%
CC(=O)c1ccc(N2CCOCC2)cc1O	55%	46%	–	–	97%	83%	90%	95%	107%	88%	94%	73%	98% (inactive)	–	104%	97%	100%	97%	91%	80%
CC(=O)O/N=C1\C(=C2\C(=O)Nc3cc(Br)ccc32)Nc2ccccc21	84%	36%	108% (inactive)	110%	90%	80%	67%	89%	67%	108%	48%	15%	98% (inactive)	111% (inactive)	104%	100%	100%	88%	63%	58%
Cc1cc2ncc(-c3ccccc3)nc2cc1C	80%	52%	104% (inactive)	102%	105%	91%	88%	94%	77%	–	–	59%	106% (inactive)	101% (inactive)	97%	94%	104%	–	92%	82%
Nc1cccc(-c2cc3c(Oc4cccc(O)c4)ncnc3[nH]2)c1	71%	49%	–	–	79%	33%	19%	86%	48%	101%	10%	-1%	–	–	105%	70%	63%	87%	31%	42%
